Screening results deposited in PubChem BioAssay by Broad Institute.
GSIS activator = GLuc luminescence reporter in INS-1E cells, primary screen for activators of glucose-dependent secretion of insulin; INS-1E GLuc reporter insulin secretion, 2-3 h; activation, % at 16.6 µM; actives 0.61% (n = 370,000);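 active means lowest replicate activation of at least 40%, so every replicate reaches that level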;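 further: 0% = median of neutral control wells and 100% = median of IBMX positive control wells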
RAD52 anneal inh = RAD52 (human) annealing inhibition; actives 0.46% (n = 360,000); AID 651710; recombinant RAD52 DNA annealing, FRET fluorescence; inhibition, % at 18.7 µM;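 active means every replicate showing at least 50% inhibition; inconclusive means mean inhibition at least 50% but not in every replicate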
PGC1a acetyl inh = PGC1a acetylation modulation, inhibitor mode. U2OS PGC1a acetylation, AlphaScreen anti-acetyl-lysine; with virally co-expressed GCN5 acetyltransferase. inhibition, % at 15.6 µM. actives 0.17% (n = 350,000). AID 651687;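 active means every replicate shows inhibition of at least 40%; inconclusive means mean inhibition at least 40% but some replicate below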;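 further: 0% = neutral control wells and 100% = positive control wells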
ERAP1 HTS inh = inhibitors of human ERAP1 aminopeptidase; Q9NZ08; recombinant ERAP1, Leu-AMC fluorescence, 60 min; inhibition, % at 10.7 µM; actives 0.15% (n = 340,000);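 active means mean replicate inhibition of at least 30%, or all replicates individually reaching that 30% level; inactive means mean below 30% and not every replicate reaching it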;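 further: 0% = neutral control wells and 100% = L-leucinethiol positive control wells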
Target sequence (Q9NZ08 whole entry, looked up): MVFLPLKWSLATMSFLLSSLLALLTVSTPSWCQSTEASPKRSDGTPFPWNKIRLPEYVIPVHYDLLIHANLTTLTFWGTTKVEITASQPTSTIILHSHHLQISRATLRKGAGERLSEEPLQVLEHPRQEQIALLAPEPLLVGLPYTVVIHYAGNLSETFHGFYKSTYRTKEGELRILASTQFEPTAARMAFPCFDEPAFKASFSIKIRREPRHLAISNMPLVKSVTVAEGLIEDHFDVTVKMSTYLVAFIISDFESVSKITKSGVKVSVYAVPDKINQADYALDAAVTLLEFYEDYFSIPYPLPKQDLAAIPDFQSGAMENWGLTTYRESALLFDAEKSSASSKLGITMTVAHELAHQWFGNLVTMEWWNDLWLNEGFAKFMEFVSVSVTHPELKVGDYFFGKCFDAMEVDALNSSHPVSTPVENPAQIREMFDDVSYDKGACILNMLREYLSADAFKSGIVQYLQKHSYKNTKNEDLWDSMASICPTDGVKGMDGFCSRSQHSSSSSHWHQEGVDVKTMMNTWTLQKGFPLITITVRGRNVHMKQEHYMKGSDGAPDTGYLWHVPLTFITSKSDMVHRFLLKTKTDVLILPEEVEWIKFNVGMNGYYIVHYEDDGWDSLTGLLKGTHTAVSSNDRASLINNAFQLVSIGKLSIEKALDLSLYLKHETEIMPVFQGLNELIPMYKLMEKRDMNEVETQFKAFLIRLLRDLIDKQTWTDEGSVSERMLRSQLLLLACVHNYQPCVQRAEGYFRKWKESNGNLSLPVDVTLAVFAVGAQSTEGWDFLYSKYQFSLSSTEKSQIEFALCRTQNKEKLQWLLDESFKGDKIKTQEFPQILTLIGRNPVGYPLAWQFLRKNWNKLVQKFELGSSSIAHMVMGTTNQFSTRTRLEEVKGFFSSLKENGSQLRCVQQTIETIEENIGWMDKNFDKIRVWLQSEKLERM
AF4-AF9 inh = inhibitors of human MLL-AF4/AF9 interaction; AlphaScreen, biotin-AF4 peptide binding to FLAG-AF9; inhibition, % at 10 µM; actives 0.47% (n = 350,000);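 active means every replicate reaching a set inhibition limit, whatever the replicate mean, cut at about 25% in these data; inconclusive means mean inhibition reaches that limit but some replicates miss it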;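 further: 0% = plate neutral control median and 100% = total signal loss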
RAD54 branch = inhibitors of human RAD54 branch migration. actives 0.14% (n = 360,000). inhibition, % at 10.4 µM. RAD54 Holliday junction branch migration, FAM/BHQ fluorescence;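 active means mean normalized replicate activity at least 40 and at least half of replicates scoring 40 or more; inconclusive means only one of the two criteria met; inactive means mean below 40 and under half of replicates reaching 40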;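 further: 0% = median of neutral control wells and 100% = median of positive control wells; inhibitors cause a drop in the FAM fluorescence signal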
* hit, by the source's call; ? = inconclusive; . = no result shown; ! = repeats disagree. The list is not random: actives were taken first. Their share in the collection is about 1.4%.

SMILES | GSIS activator | RAD52 anneal inh | PGC1a acetyl inh | ERAP1 HTS inh | AF4-AF9 inh | RAD54 branch
O=C1CNC[C@@H]2[C@@H](c3ccc(Br)cc3)[C@@H](CO)N12 | 2 | 1 | -2 | -2 | -4 | .
O=C([C@H]1N[C@H]2c3cccc(=O)n3C[C@H]2[C@@H]1CO)N1CCCCC1 | 3 | . | . | . | . | .
CN1C2CN(CC(F)(F)F)CC1C2c1ccc(Br)cc1 (stereo unspecified) | 7 | . | . | . | . | .
C[C@H]1CC[C@@H]2[C@@H](C)[C@H]3[C@H](C[C@H]4[C@@H]5CC=C6C[C@@H](O[C@@H]7O[C@H](CO)[C@H](O)[C@H](O[C@@H]8O[C@H](CO)[C@@H](O)[C@H](O)[C@H]8O)[C@H]7O[C@@H]7O[C@@H](C)[C@H](O)[C@@H](O)[C@H]7O)CC[C@]6(C)[C@H]5CC[C@]34C)N2C1 | 50* | -47 | 36 | -30 | -1 | -8
C=CCN1[C@@H]2CN(C(C)=O)C[C@H]1C2c1ccccc1 (stereo partly specified) | -4 | . | . | . | . | .
N#Cc1cn(C2OC(CO)C(O)C2O)c2ncnc(N)c12 (stereo unspecified) | 5 | -11 | -5 | -1 | -2 | .
Cc1ccc(/C=C2\C(=O)NC(=O)N(Cc3ccccc3Cl)C2=O)o1 | -1 | -51 | . | 50* | -10 | .
Cc1ccc(OC(=O)N(C)C[C@@H]2OCc3ccccc3-c3c(n(C)c4ccccc34)C(=O)N([C@@H](C)CO)C[C@H]2C)cc1 | 12 | 15 | . | -2 | 8 | .
O=C(Cn1c(=O)n(CC2CS2)c2ccccc21)N1CCCCCC1 (stereo unspecified) | -2 | -2 | 5 | 2 | 0 | .
CCn1nc(-c2ccccc2)nc2c(=O)n(C)c(=O)nc1-2 | . | . | -4 | . | . | .
CN1CCN(c2cccc3c2C(=O)c2ccccc2C3=O)CC1 | 9 | 26 | . | 12 | 18 | 79*
C[N+]1(C)CCc2cc3c(cc2[C@H]1[C@@H]1OC(=O)c2c1ccc1c2OCO1)OCO3 | -2 | -3 | -19 | 53*! | 2 | 7
NS(=O)(=O)c1ccc(N=Cc2c(O)n(C3CCCCC3)c(=O)n(C3CCCCC3)c2=O)cc1 | 739* | . | 7 | . | . | -15
Cc1ccc(C(=O)N[C@@H](C)CN2C3=NC[C@@H](Cc4ccccc4)N3C[C@H]2Cc2ccc(O)cc2)cc1Br | -53 | 31 | . | -4 | 27* | .
O=c1ccc2cc(OC3O[C@H](CO)[C@@H](O)[C@H](O)[C@H]3O)c(O)cc2o1 (stereo partly specified) | . | -2 | . | 79* | -7 | 10
CC1CC(C)(O)CC(C(O)CC2CC(=O)NC(=O)C2)C1=O (stereo unspecified) | -21 | -12 | 77* | 2 | 2 | .
COC(=O)CC(NC(=S)N1CC2C[C@@H](C1)Cn1c2cccc1=O)C(=O)OC (stereo partly specified) | . | -6 | . | 0 | 0 | .
Cc1ccc(C[n+]2c(-c3ccc(C)cc3)cc(-c3ccc(C)cc3)cc2-c2ccc(C)cc2)cc1 | . | . | 67* | . | . | 30
CCOC(=O)c1c(/N=C/c2c(O)n(-c3ccc(F)cc3)c(=S)[nH]c2=O)sc2c1CCCC2 | 75* | . | -8 | . | . | .
CC=Cc1ccc2n(c1=O)C[C@H]1[C@H](CO)[C@@H](C(=O)N(C)C)N[C@@H]21 (mixture of isomers) | 18 | 4 | -5 | 4 | 0 | -11
Cc1cccc(N=Nc2ccc(N(C)C)cc2)c1 | 5 | 0 | 1 | -1 | 27* | -3
CN1C[C@@H]2N[C@H](C1)C2c1ccc(Br)cc1 (stereo partly specified) | -6 | . | . | . | . | .
c1ccc2c(c1)Sc1ccccc1N2CC1CN2CCC1CC2 (stereo unspecified) | . | 34 | 5 | 2 | 27* | 6
O=P(NC(c1ccccc1)c1ccccc1)(Oc1ccccc1)Oc1ccccc1 | 40* | . | -13 | . | . | -7
C[N+](C)(C)CC1CCCC1=O (stereo unspecified) | 18 | -51 | -7 | 80* | 1 | .
SMILES | GSIS activator | RAD52 anneal inh | PGC1a acetyl inh | ERAP1 HTS inh | AF4-AF9 inh | RAD54 branch
O=C(Cc1ccccc1)N1CC2(C1)[C@@H](c1ccccc1)[C@H](CO)N2Cc1cccc(F)c1 | -16 | . | . | . | . | .
CC(=O)N1C2CN(C)CC1C2c1ccc(Br)cc1 (stereo unspecified) | -4 | . | . | . | . | .
O=C(O)[C@@H]1[C@@H](CO)[C@@H]2Cn3c(ccc(-c4cncnc4)c3=O)[C@H]1N2C(=O)NC1CCCC1 | 5 | -2 | . | 1 | -2 | -2
C=C(CC1CC(O)[C@]2(C)OC3CC4OC5C[C@]6(C)O[C@]7(C)CCC8OC9C[C@]%10(C)OC%11C(C)=CC(=O)OC%11CC%10OC9C[C@@H](C)C8OC7CC6O[C@]5(C)C/C=C\C4OC3CC2O1)C(=O)O (stereo partly specified) | . | -15 | 4 | 51* | 3 | 0
COC(=O)[C@H]1[C@H](CO)[C@H]2Cn3c(ccc(C4=CCCCC4)c3=O)[C@@H]1N2CC1CCCCC1 | -10 | -8 | -4 | 4 | 2 | .
C=C(C)Cn1c(=O)n(CC2CS2)c2ccccc21 (stereo unspecified) | 69* | . | . | . | . | .
CC1CCC(C(C)C)C(OC(=O)Cn2c(COc3ccccc3)[n+](C)c3ccccc32)C1 (stereo unspecified) | 154* | 36 | -28 | 9 | 25* | 29
O=c1c2ccccc2[se]n1-c1ccccc1 | . | -2 | -1 | 75* | -4 | -4
CC=Cc1ccc2n(c1=O)C[C@H]1[C@H](CO)[C@@H](C(=O)O)[C@@H]2N1S(=O)(=O)c1ccccc1F (mixture of isomers) | 18 | -7 | . | 4 | -2 | -2
O=C(Cc1ccccn1)N1CC2(C1)[C@H](c1ccccc1)[C@@H](CO)N2Cc1ccccn1 | 16 | -156 | 0 | -2 | 2 | .
CC=CC(C)=CC(C)C(=O)CC(O)CC1CC(=O)NC(=O)C1 (stereo unspecified) | -7 | -5 | . | 2 | -5 | .
CN1CC[C@@]2(C)c3cc(O)ccc3N(C)[C@@H]12 | . | 69*! | 23 | -1 | ? | 3
COC(=O)[C@H]1[C@H](CO)[C@H]2Cn3c(ccc(-c4ccccc4)c3=O)[C@@H]1N2C(=O)c1ccccc1F | 10 | -17 | . | 2 | . | -12
COC(=O)CCCC(NC(=S)N1CC2C[C@@H](C1)Cn1c2cccc1=O)C(=O)OC (stereo partly specified) | 40* | -3 | 11 | -3 | 1 | -6
CC1CCC/C=C/C2CC(O)CC2C(O)/C=C/C(=O)O1 (stereo unspecified) | . | . | 73* | . | . | 0
CCN1[C@@H]2c3ccc(-c4cccc(C(=O)N(C)C)c4)c(=O)n3C[C@H]1[C@H](CO)[C@H]2C(=O)OC | -1 | 6 | . | -1 | -28 | -20
CCn1c(O)c(C=Nc2ccc(S(N)(=O)=O)cc2)c(=O)n(CC)c1=S | . | -18 | . | 0 | -4 | .
